NPSR antagonist: blocks cAMP signaling of the human neuropeptide S receptor; Q6W5P4; CHO-NPSR cells, cAMP TR-FRET, antagonist mode; Potency, µM (doses to about 38.3 µM), most hits filed as inhibitors; 220,000 tested, 1% active; AID 1461; also: nearly all actives have a fitted effect of over 50% in size
JMJD2E inh: JMJD2E (human) inhibition; JMJD2E catalytic domain, FDH-coupled NADH fluorescence (FDH is formaldehyde dehydrogenase); Potency, µM (series often up to 57.1 µM), actives largely listed as inhibitors; 230,000 tested, 1.6% active; AID 2147; B2RXH2; active = well fitted inhibition curve with a large enough effect, not every such curve was filed as active; inconclusive = small, poorly fitted or top-dose-only effect, or another doubt; inactive = no such curve, though single readings can be large or run the other way; also: nearly all actives have a fitted effect of over 50% in size
Target sequence (B2RXH2 1-337 limits assumed): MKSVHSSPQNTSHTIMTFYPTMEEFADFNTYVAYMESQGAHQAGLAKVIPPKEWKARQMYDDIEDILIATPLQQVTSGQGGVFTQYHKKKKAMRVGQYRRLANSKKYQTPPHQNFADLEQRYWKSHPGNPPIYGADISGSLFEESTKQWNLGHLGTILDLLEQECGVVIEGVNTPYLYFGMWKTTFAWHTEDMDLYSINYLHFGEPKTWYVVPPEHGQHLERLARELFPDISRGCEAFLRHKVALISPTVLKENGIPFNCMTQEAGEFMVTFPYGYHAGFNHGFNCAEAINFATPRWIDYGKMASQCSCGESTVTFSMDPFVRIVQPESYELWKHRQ
Sfp PPTase inh: inhibitors of Bacillus subtilis Sfp phosphopantetheinyl transferase; Potency, µM, most hits filed as inhibitors; Biochemical Sfp PPTase activity, qHTS; 310,000 tested, 3.5% active; Q9F4F7;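 also: the enzyme is Sfp with the accession as filed and its product quenches rhodamine fluorescence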
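Sfp 15 nM + cpd, 15 min RT; start w/ rhodamine-CoA 5 uM, BHQ-2-YbbR 12.5 uM (final); 50 mM Hepes pH 7.6, 10 mM MgCl2, 0.01% NP-40, 0.01% BSA; read 525/598 nm at 0 and 30 min.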
Epigenetic derep: derepresses silenced GFP reporter in murine cells. murine LDR cells, GFP reporter derepression, 30 h. Potency, µM (doses to about 53.9 µM), hits mostly activators. 280,000 tested, 0.2% active; also: nearly all actives have a fitted effect of over 60% in size
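Murine LDR cells carrying a silenced, genomically integrated CMV-driven GFP reporter were exposed to compound for 30 hours at 37 C. After PBS washes, GFP-positive cells (20–120 um objects) were counted by laser-scanning microplate cytometry.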
IMPase Li cell: IMPase inhibition in cells with lithium potentiation; AID 1457; CHO-M1 cells, IP1 TR-FRET (IP-One), carbachol + lithium; Potency, µM (titrated, usually from 59.4 µM), most hits filed as inhibitors; 210,000 tested, 0.35% active;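 also: IP1 builds up when IMPase is blocked and the TR-FRET signal falls; nearly all actives have a fitted effect of over 50% in size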
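Readout is a homogeneous TR-FRET IP1 immunoassay (Ex 320, Em 665 and 620), where raised cytosolic IP1 lowers signal. Cells were CHO-M1 treated 30 min at 37C with test compounds plus a little lithium; AC50 values came from Hill-equation fitting.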
GCN5L2 inh: inhibitors of human GCN5L2 histone acetyltransferase | GCN5L2 HAT assay, ThioGlo1 CoA-SH fluorescence | Potency, µM (highest dose often 58.9 µM), actives largely listed as inhibitors | 390,000 tested, 0.21% active | AID 504327
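Fluorescence readout, Ex340nm/Em540nm: ThioGlo1 (50uM final) reacts with free CoA thiol released as 20nM GCN5L2 acetylates H3(1-25) peptide (75uM) using acetyl-CoA (70uM). Compound and enzyme sat 15 min beforehand; 20 min room-temperature reaction.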
A number is an active result; . = inactive; ? = inconclusive; / = no result given; [ ] = remark or other dose. This is a sample that favours compounds with a hit; in the whole collection about 3.6% have one here. Unless noted, calls follow the shape of the dose curve; as a rule, active = well fitted curve in the direction sought with a large enough effect; inconclusive = small, poorly fitted or top-dose-only effect, or another doubt; inactive = no such curve, though single readings can be large; an effect the other way counts as inactive or inconclusive.

SMILES	NPSR antagonist	JMJD2E inh	Sfp PPTase inh	Epigenetic derep	IMPase Li cell	GCN5L2 inh
CCOc1ccc(-c2nonc2NC(=O)c2oc3ccc(Cl)cc3c2C)cc1	/	/	/	.	/	.
Cc1ccc(CN(C)C(=O)c2ccccc2Oc2ccccc2)o1	.	.	14µM	?	.	.
O=C1c2ccccc2CC[C@H]1CNCCc1ccc(O)cc1	/	.	?	.	.	.
CC1(C)[C@@H]2CC[C@]1(C)[C@@H](OC(=O)/C=C\c1ccccc1)C2	/	/	/	/	.	/
O=C(O)CC/C=C\CC[C@@H]1[C@@H](N2CCCCC2)[C@@H](O)C[C@@H]1OCc1ccc(-c2ccccc2)cc1	/	/	.	/	/	.
CC1=CC2=NC(=O)/C(=C/c3cccn3Cc3ccccc3)C(=N)N2O1	?	.	.	.	/	.
Cn1cc(C2=C(c3ccc(Cl)cc3Cl)C(=O)NC2=O)c2ccccc21	.	.	.	14µM	.	?
COc1ccccc1CCNC(=O)c1cc(-c2ccccn2)nc2ccc(Br)cc12	?	.	.	.	13µM	.
COc1ccccc1OCC(=O)Nc1cccc(-c2nnc(-c3ccco3)o2)c1	.	?	.	.	.	.
Clc1ccccc1C(c1ccccc1)(c1ccccc1)n1ccnc1	5µM	.	.	.	.	.
[O-][n+]1cccc2c(Br)cc(Br)c(O)c21	.	.	.	.	.	.
COc1ccc(C(=O)c2coc3c2C(=O)C(=O)c2ccccc2-3)cc1	?	?	31.6µM	.	/	.
O=C(Nc1ccccc1Cl)[C@H](CSCc1ccccc1)N1Cc2ccccc2C1=O	/	/	/	.	/	.
CCCc1nc2ccccc2c(C(=O)OCC(=O)Nc2ccc(S(=O)(=O)N3CCOCC3)cc2)c1CC	10µM	.	.	.	.	.
Cc1cc(C(=O)COC(=O)c2cc(O)c3ccccc3c2O)c(C)n1CC1CCCO1 (centres undefined)	.	28.2µM	79.4µM	.	.	.
Cc1c(C)c2cc(Cl)c(O)c(CN3CCN(C)CC3)c2oc1=O	.[7.67 µM]	?	.	.	?	25.1µM
O=C(COCc1cc(-c2cccs2)on1)NCc1ccc(F)cc1	/	/	/	.	/	.
COc1cccc(/C=N/NC(=O)CNC(=O)COc2cccc(C)c2)c1O	.	2.8µM	.	.	/	.
Cc1cccc2cc(C(c3nnnn3Cc3ccc4c(c3)OCO4)N3CCCC3)c(=O)[nH]c12 (centres undefined)	.	?	56.2µM	.	.	.
Cc1nn2c(=O)cc(COC(=O)c3ccccc3NC(=O)C(C)Oc3ccccc3)nc2s1 (centres undefined)	/	/	/	.	/	.
O=C(N/N=C/c1ccc(N2CCOCC2)o1)c1ccccc1[N+](=O)[O-]	.	?	15.8µM	.	.	.
CCOc1ccc2[nH]c(=O)c(C(c3nnnn3Cc3ccco3)N3CCN(C)CC3)cc2c1 (centres undefined)	?	?	.	.	.	.
CCN(CC)CCN(C(=O)c1cc2ccccc2cc1OC)c1nc2ccc(F)cc2s1	/	/	.	/	/	.
CCOc1cccc(CNc2ccc(O)cc2)c1OCc1ccc(Cl)cc1Cl	?	?	14µM	?	.	.
O=C(Oc1coc(CSc2ncccn2)cc1=O)c1ccco1	.	.	89µM	.	.	.
O=C(Nc1nnc(SCc2c(Cl)cccc2Cl)s1)c1ccc2ncsc2c1	.	.	.	.	.	.
COCc1[nH]nc2c1C(c1ccc(OC)c(OC)c1)C(C#N)=C(N)O2 (centres undefined)	.[7.67 µM]	.	.	.	.	.
COc1ccccc1-c1c(C)nn2c(N3CCN(c4cccc(Cl)c4)CC3)cc(C)nc12	/	/	/	.	/	.
O=C(Nc1sc2c(c1C(=O)O)CCCCC2)c1ccccc1	.	.	39.8µM	.	.	.
